The campaign covered roughly 360,000 compounds. About 4,200 (1.2%) were called active. The sample holds actives, similar compounds and a random draw of the others, so the mix is not that of the screen.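 Rule for the calls: active = mean replicate inhibition at least 60% with every replicate also reaching 60%; inconclusive = only one of the two criteria is met; inactive = mean below 60% and not all replicates reaching 60%.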

A short description of the experiment: inhibitors of PAX8-driven TPO luciferase reporter, primary screen, RMG-I cells, single concentration (AID 652154).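 Note: luciferase light reporting Pax8 driven TPO promoter activity; plate controls were median of neutral control wells for no effect and mitoxantrone controls for full effect.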 Conditions: SteadyGlo, 24 h, at 12.6 µM, active compounds read high. Background: In a reporter assay the amount or activity of a reporter protein is the signal.
Usually inhibition stands for the relative decrease from the control value, in per cent. As to `C[C@@H]1CN([C@@H](C)CO)C(=O)c2cc(NC(=O)NC3CCCCC3)ccc2O[C@@H](C)CCCCO[C@H]1CN(C)Cc1ccccc1`, the inhibition is -10.1% (inactive).
As to `O=C(CCl)Nc1ccc(Sc2ccc(NC(=O)CCl)cc2)cc1`, the inhibition was 87.7% (active).
Regarding `COc1ccc2[nH]c(C(=O)N/N=C/c3cc(OC)c(OC)c(OC)c3)cc2c1`, the inhibition is 85.3% (active).
Regarding `COc1ccc(NC(=O)N(C)C[C@H]2OCCCC[C@@H](C)Oc3ccc(NS(=O)(=O)c4ccc(F)cc4)cc3C(=O)N([C@@H](C)CO)C[C@@H]2C)cc1`, the inhibition is 1.37% (inactive).
Consider `CC(C)NC(=O)Nc1ccc2c(c1)C(=O)N([C@@H](C)CO)C[C@@H](C)[C@H](CN(C)C(=O)Cc1ccccc1)OCCCC[C@H](C)O2`, for which the inhibition is 4.73% (inactive).
With `CC(/C=N/NC(=O)c1cc(-c2ccc3ccccc3c2)n[nH]1)=C\c1ccco1` the figure was -6.24% (inactive); with `C[C@@H](O)C#Cc1ccc2c(c1)O[C@@H](CN(C)C)[C@@H](C)CN([C@@H](C)CO)S2(=O)=O`, -0.827% (inactive); with `COc1ccc2c3c(n(C)c2c1)[C@@H](CO)N(Cc1ccncc1)CC31CN(C(=O)C2CCCCC2)C1`, -15.5% (inactive).
In the case of `CCCNC(=O)Nc1ccc2c(c1)C(=O)N(C)[C@@H]1CC[C@@H](CC(=O)NC)O[C@H]1CO2`, the inhibition is -19.9% (inactive).
To `CS(=O)(=O)N1[C@H](CO)[C@H](c2ccccc2)C12CN(C(=O)C1CC1)C2` belongs -2.16% (inactive).
In the case of `C[C@@H]1CCCCO[C@@H](CN(C)Cc2ccc(Cl)c(Cl)c2)[C@H](C)CN([C@H](C)CO)C(=O)c2cc(NC(=O)Nc3ccc(F)cc3)ccc2O1`, the inhibition is 102% (active).
Regarding `N#Cc1c(NC(=O)C2CCCO2)sc2c1CCCCC2` (stereo unspecified), the inhibition is -175% (inactive).
In the case of `COc1ccccc1NC(=O)N1C[C@H]2[C@@H](c3ccccc31)[C@@H](CO)N2C(=O)C1CCCC1`, the inhibition is 14.9% (inactive).
For the compound `O=C(Nc1ccccn1)C1CCN(S(=O)(=O)c2ccccc2)CC1`, the inhibition is -150% (inactive).
To `CC1Cc2ccccc2N1C(=O)CSc1nnc(C2CC2)n1C` (stereo unspecified) belongs 78.3% (active); to `Cc1ccccc1S(=O)(=O)N1[C@@H](C#N)[C@H](c2ccccc2)[C@@H]1CO`, -4.36% (inactive); to `CCc1cccc(NC(=O)O[C@H]2[C@H](OC(=O)Nc3ccccc3-c3ccccc3)[C@H](OC(=O)Nc3ccccc3-c3ccccc3)[C@@H](OC)O[C@@H]2CO)c1`, 43.4% (inactive).
With `O=C(C[C@@H]1CC[C@H]2[C@@H](COC[C@@H](O)CN2Cc2nccs2)O1)NCc1ccc(-c2ccccc2)cc1` the figure was 23% (inactive).
Regarding `COc1cccc(/C=N/Nc2ncc(C(F)(F)F)cc2Cl)c1O`, the inhibition is 63.6% (active).
In the case of `C[C@@H]1CN([C@H](C)CO)C(=O)c2cc(NS(=O)(=O)c3cn(C)cn3)ccc2O[C@H]1CN(C)S(=O)(=O)c1ccc(Cl)cc1`, the inhibition was 1.32% (inactive).
With `Cc1noc(C)c1NC(=O)N(C)C[C@H]1Oc2ccc(NC(=O)C3CCCCC3)cc2CC(=O)N([C@@H](C)CO)C[C@H]1C` the figure was -10.9% (inactive); with `Cc1[nH]c2ccccc2c1C(=O)COC(=O)c1c(-c2ccccc2)noc1C`, 20.4% (inactive); with `Cc1ccc(C)c(N2CCN(C(=O)CCCCCn3c(=S)[nH]c4ccc(N5CCOCC5)cc4c3=O)CC2)c1`, 95% (active).
For the compound `O=C(OCC(=O)N1CCN(C(=O)c2ccco2)CC1)c1cccc(O)c1`, the inhibition is -23.5% (inactive).
With `CC(=O)N1CC[C@@H]2[C@@H](CO)N(C)c3ccc(-c4ccc(C#N)cc4)cc3[C@@H]21` the figure was -6.97% (inactive); with `C=CCn1c(COc2cccc3cccnc23)nnc1SCC(=O)OC`, 21.9% (inactive); with `C[C@@H]1CCCCO[C@@H](CN(C)C(=O)Nc2cccc3ccccc23)[C@H](C)CN([C@H](C)CO)C(=O)c2cc(NC(=O)NC3CCCCC3)ccc2O1`, 34.7% (inactive).
To `CC(=O)N(C)C[C@@H]1Oc2cc(-c3cccnc3)ccc2S(=O)(=O)N([C@H](C)CO)C[C@H]1C` belongs -6.51% (inactive); to `C[C@H]1CCCCO[C@@H](CN(C)C(=O)Nc2cccc3ccccc23)[C@@H](C)CN([C@@H](C)CO)C(=O)c2cc(NS(=O)(=O)c3ccc(Cl)cc3)ccc2O1`, 71.8% (active); to `OC[C@H]1[C@H](c2ccc(-c3ccccc3F)cc2)[C@H]2CN(Cc3cncnc3)CCCCN21`, 1.13% (inactive).
As to `C[C@@H]1CCCCO[C@@H](CN(C)C(=O)NC2CCCCC2)[C@H](C)CN([C@H](C)CO)C(=O)c2cc(NS(=O)(=O)c3ccc(Cl)cc3)ccc2O1`, the inhibition was 89.7% (active).
Regarding `CCCc1cn(CC[C@@H]2CC[C@@H](NC(=O)C3CC3)[C@H](CO)O2)nn1`, the inhibition was -17.8% (inactive).
To `O=C(Nc1ccc2c(c1)OCO2)N[C@@H]1CC[C@H](CC(=O)N2CCN(c3ccccc3)CC2)O[C@@H]1CO` belongs -5.75% (inactive); to `O=C(C1CCC1)N1CCCCN2[C@H](CO)[C@H](c3ccc(-c4cccc(F)c4)cc3)[C@H]2C1`, 84.3% (active); to `C[C@@H]1CN([C@H](C)CO)C(=O)Cc2cc(NC(=O)CCCN(C)C)ccc2O[C@@H]1CN(C)Cc1ccc(Oc2ccccc2)cc1`, -19.4% (inactive).
As for `CC(=O)N1[C@@H](CO)[C@@H](c2ccccc2)[C@@H]1CN(C)C(=O)CN1CCOCC1`, the inhibition is 12.7% (inactive).
With `CN(C)CC#Cc1ccc([C@@H]2[C@H](CO)N3CCCCN(C(=O)NC4CCCC4)C[C@@H]23)cc1` the figure was 6.59% (inactive); with `O=c1ccc2c(-c3ccccc3S(=O)(=O)O)c3ccc(O)c(O)c3oc-2c1O`, 65.9% (active); with `O=C1NC(Cc2ccccc2)c2nc3ccc(Br)cc3c(=O)n2-c2cc3ccccc3cc21` (stereo unspecified), 34.1% (inactive).
For `COc1ccc(/C=C2/CCCc3ccccc3C2=O)cc1`, the inhibition was -38.8% (inactive).
Regarding `Cc1ccccc1-c1ccc([C@@H]2[C@H](CO)N3CCCCN(S(=O)(=O)c4ccc(F)cc4)C[C@@H]23)cc1`, the inhibition is -34.4% (inactive).
Regarding `O=C(NC1CCCCC1)N[C@H]1CC[C@H](CCNS(=O)(=O)c2ccc(F)cc2)O[C@H]1CO`, the inhibition was 1.61% (inactive).
To `Cc1ccccc1OS(=O)(=O)c1cccc([N+](=O)[O-])c1` belongs -23.3% (inactive).
Consider `C[C@@H]1CCCCO[C@H](CN(C)Cc2ccc(Cl)c(Cl)c2)[C@@H](C)CN([C@@H](C)CO)C(=O)c2cc(NC(=O)Nc3ccccc3)ccc2O1`, for which the inhibition is 93.9% (active).
Turning to `CCNC(=O)[C@H]1[C@H](CO)[C@H]2Cn3c(ccc(-c4ccc(OC)cc4)c3=O)[C@H]2N1Cc1ccccc1`, the inhibition is 21.7% (inactive).
Take `COc1ccnc(Oc2ccccc2)c1-c1ncn[nH]1`: the inhibition was 84.6% (active).
Consider `C[C@H]1CN([C@@H](C)CO)C(=O)c2cccc(NC(=O)Nc3ccc(C(F)(F)F)cc3)c2O[C@H]1CN(C)C(=O)NC1CCCCC1`, for which the inhibition is 92.2% (active).
`O=C(c1cccnc1)N1CC[C@@H]2[C@@H](CO)Nc3ccc(-c4ccccc4)cc3[C@@H]21`: the inhibition is 1.4% (inactive).
As for `COc1cc(OC)cc(C(=O)NCCSCc2ccco2)c1`, the inhibition was 3.2% (inactive).
Regarding `Cc1noc(C)c1NC(=O)N(C)C[C@@H]1OCCCC[C@H](C)Oc2ccc(NC(=O)C3CCCCC3)cc2C(=O)N([C@H](C)CO)C[C@@H]1C`, the inhibition is 9.59% (inactive).
For the compound `COc1cccc(C(=O)Nc2nc3ccc(S(C)(=O)=O)cc3s2)c1`, the inhibition is 80.8% (active).
To `C[C@@H]1CCCCO[C@@H](CN(C)C(=O)NC2CCCCC2)[C@H](C)CN([C@@H](C)CO)C(=O)c2cc(NC(=O)Nc3ccc(F)cc3)ccc2O1` belongs 17.7% (inactive).
For `COc1cccc(-c2cnc3c(c2)C(=O)N([C@@H](C)CO)C[C@@H](C)[C@@H](CN(C)Cc2ccc(C(=O)O)cc2)O3)c1`, the inhibition was -16.9% (inactive).
With `CC1CCCCC1NC(=O)/C(C#N)=C/C=C/c1ccccc1[N+](=O)[O-]` (stereo unspecified) the figure was 91.1% (active).
As for `O=C(Cc1ccccc1)N1CC2(C1)[C@H](c1ccccc1)[C@@H](CO)N2C(=O)c1cccnc1`, the inhibition was -7.25% (inactive).
To `CN1CCN(CCCNC(=O)c2ccc(/C=C3\Oc4ccccc4N(Cc4ccc(Cl)cc4)C3=O)cc2)CC1` belongs 100% (active).
To `C[C@@H]1ON(C)[C@H]2C[C@H]3c4cc(N5CCOCC5)ccc4CCN3C[C@@H]12` belongs -4.88% (inactive); to `Cc1cccc(-c2ccc([C@@H]3[C@H]4CN(C(=O)c5ccccc5)CC(=O)N4[C@H]3CO)cc2)c1`, 23.1% (inactive); to `Brc1ccc(COCCc2cn(Cc3ccccc3)c3ccccc23)cc1`, -11.9% (inactive).
Turning to `C[C@@H]1CN([C@H](C)CO)S(=O)(=O)c2ccc(C#CC3CCCC3)cc2O[C@@H]1CN(C)Cc1cccnc1`, the inhibition was 31.1% (inactive).
`C[C@H](CO)N1C[C@H](C)[C@H](CN(C)CC2CC2)Oc2ccc(NC(=O)c3ccncc3)cc2C1=O`: the inhibition was -14.7% (inactive).
Consider `COc1ccnc(Oc2ccccc2)n1`, for which the inhibition was -3.33% (inactive).
As for `COc1cccc(CN(C)C[C@H]2OCc3ccccc3-c3c(n(C)c4ccccc34)C(=O)N([C@@H](C)CO)C[C@@H]2C)c1`, the inhibition was 11% (inactive).
`COc1cccc(-c2cnc3c(c2)C(=O)N([C@H](C)CO)C[C@H](C)[C@@H](CN(C)Cc2ccc(C(=O)O)cc2)O3)c1`: the inhibition was 9.85% (inactive).
For the compound `C[C@H](CO)N1C[C@H](C)[C@@H](CN(C)Cc2ccc(-c3ccccc3)cc2)Oc2ccc(NC(=O)CCC(F)(F)F)cc2CC1=O`, the inhibition was 70.4% (active).
To `COc1ccc(S(=O)(=O)Nc2ccc3c(c2)CC(=O)N([C@H](C)CO)C[C@H](C)[C@H](CN(C)Cc2ccc(C(F)(F)F)cc2)O3)cc1` belongs 7.06% (inactive); to `CCCNC(=O)Nc1ccc2c(c1)OC[C@@H](C)N(CCC)C[C@H](C)[C@@H](OC)CN(C)C2=O`, -2.35% (inactive).
In the case of `CC(C)NC(=O)N[C@H]1CC[C@@H](CC(=O)NCc2ccc(Oc3ccccc3)cc2)O[C@@H]1CO`, the inhibition was -20.9% (inactive).
As to `CCS(=O)(=O)Nc1ccc2c(c1)C(=O)N(C)[C@@H]1CC[C@@H](CC(=O)N3CCCCC3)O[C@H]1CO2`, the inhibition is -5.14% (inactive).
Take `Cc1ccc(S(=O)(=O)Nc2ccc3c(c2)CC(=O)N([C@@H](C)CO)C[C@H](C)[C@H](CN(C)Cc2ccccc2)O3)cc1`: the inhibition was -12.9% (inactive).
Take `Cc1cccc(N(Cc2ccccc2)C(=O)c2ccccc2F)c1`: the inhibition is 3.65% (inactive).
On to `O=C(C[C@H]1C[C@H]2c3cc(NC(=O)CC4CC4)ccc3O[C@H]2[C@H](CO)O1)NCc1ccccn1`, for which the inhibition is -23.5% (inactive).
On to `COc1cc2c(cc1OC)CN(C(=O)c1cc(S(=O)(=O)N3CCCCC3)ccc1Cl)CC2`, for which the inhibition was -3.73% (inactive).
Turning to `O=C(C1CC1)N1CCCCN2[C@H](C1)[C@@H](c1ccc(-c3cccc(F)c3)cc1)[C@@H]2CO`, the inhibition is 4.79% (inactive).
For `Cc1cc2occ(CC(=O)NNC(=O)c3ccccc3F)c2cc1C`, the inhibition was -1.24% (inactive).
For `COc1ccc(NC(=O)N(C)C[C@H]2Oc3ccc(N(C)C)cc3C(=O)N([C@@H](C)CO)C[C@H]2C)cc1`, the inhibition was -20.3% (inactive).

The values above are taken from PubChem BioAssay AID652154 (Broad Institute, 2013).
